# Assay results taken from the supplement of paper PMC10849652.
# The full data set covers some 8,800 targets. This sample favours those with a hit. About 0.5% of all pairs of compound and target were hits. Values without a mark were called inactive.
# Assays:
# Assay in all cases: log2 fold change, soluble protein after heating vs DMSO (PISA); higher = thermal stabilisation; K562 lysate, 10 uM; active = over 0.2 and 3.5 SD of the protein, either way, in both replicates (recomputed)
# nilotinib = compound: Cc1cn(-c2cc(NC(=O)c3ccc(C)c(Nc4nccc(-c5cccnc5)n4)c3)cc(C(F)(F)F)c2)cn1 [nilotinib]
# Procedure, shortened: (§1)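 Following dounce homogenisation of K562 pellets in PBS pH 7.4 with 1 mM MgCl2, crude extract at 1 mg/mL protein was incubated for 30 min with 10 μM compound. Aliquots were then heated for 3 min over 48°C-58°C and pooled, NP-40 was added to 0.5% at 4°C, and soluble protein was recovered as the supernatant at 21,000xg for 90 min. Channel-sum-equalised TMTpro 16plex LC-MS/MS quantified this protein. Each value, from duplicates, is a log-two fold change in thermal stability relative to solvent controls.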
# [1] = compound: Cc1nc(Nc2n[nH]c3c2CN(C(=O)N[C@H](CN(C)C)c2ccccc2)C3(C)C)c2sccc2n1
# Procedure, shortened: as §1
# dasatinib = compound: Cc1nc(Nc2ncc(C(=O)Nc3c(C)cccc3Cl)s2)cc(N2CCN(CCO)CC2)n1 [dasatinib]
# Procedure, shortened: as §1
# [2] = compound: Cc1ncc(-c2ccnc(Nc3ccc(S(C)(=O)=O)cc3)n2)n1C(C)C
# Procedure, shortened: as §1
# [3] = compound: Cn1cc(-c2ccc3c(c2)CCN3C(=O)Cc2cccc(C(F)(F)F)c2)c2c(N)ncnc21
# Procedure, shortened: as §1
# quisinostat = compound: Cn1cc(CNCC2CCN(c3ncc(C(=O)NO)cn3)CC2)c2ccccc21 [quisinostat]
# Procedure, shortened: as §1
# tipifarnib = compound: Cn1cncc1[C@@](N)(c1ccc(Cl)cc1)c1ccc2c(c1)c(-c1cccc(Cl)c1)cc(=O)n2C [tipifarnib]
# Procedure, shortened: as §1
# [4] = compound: NC(=O)Nc1cc(-c2cccc(F)c2)sc1C(=O)N[C@H]1CCCNC1
# Procedure, shortened: as §1
# [5] = compound: NC(=O)c1cnc(N[C@@H]2CCCC[C@@H]2N)nc1Nc1cccc(-n2nccn2)c1
# Procedure, shortened: as §1
# [6] = compound: NC1(c2ccc(-c3nc4ccn5c(=O)[nH]nc5c4cc3-c3ccccc3)cc2)CCC1
# Procedure, shortened: as §1
# [7] = compound: NCC(=O)Nc1ccc(-n2nc(C(F)(F)F)cc2-c2ccc3c(ccc4ccccc43)c2)cc1
# Procedure, shortened: as §1
# vorinostat = compound: O=C(CCCCCCC(=O)Nc1ccccc1)NO [vorinostat]
# Procedure, shortened: as §1
# silmitasertib = compound: O=C(O)c1ccc2c(c1)nc(Nc1cccc(Cl)c1)c1ccncc12 [silmitasertib]
# Procedure, shortened: as §1
# [8] = compound: O=C1NC(=O)C(c2cnc3ccccn23)=C1c1cn2c3c(cc(F)cc13)CN(C(=O)N1CCCCC1)CC2
# Procedure, shortened: as §1
# entospletinib = compound: c1cn2cc(-c3ccc4cn[nH]c4c3)nc(Nc3ccc(N4CCOCC4)cc3)c2n1 [entospletinib]
# Procedure, shortened: as §1
# Chain of UniProt O00483 (O00483 whole entry, looked up): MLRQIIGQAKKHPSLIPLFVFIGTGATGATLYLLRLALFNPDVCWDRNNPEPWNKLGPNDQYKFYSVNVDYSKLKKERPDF
# Chain of UniProt Q460N5 (Q460N5 whole entry, looked up): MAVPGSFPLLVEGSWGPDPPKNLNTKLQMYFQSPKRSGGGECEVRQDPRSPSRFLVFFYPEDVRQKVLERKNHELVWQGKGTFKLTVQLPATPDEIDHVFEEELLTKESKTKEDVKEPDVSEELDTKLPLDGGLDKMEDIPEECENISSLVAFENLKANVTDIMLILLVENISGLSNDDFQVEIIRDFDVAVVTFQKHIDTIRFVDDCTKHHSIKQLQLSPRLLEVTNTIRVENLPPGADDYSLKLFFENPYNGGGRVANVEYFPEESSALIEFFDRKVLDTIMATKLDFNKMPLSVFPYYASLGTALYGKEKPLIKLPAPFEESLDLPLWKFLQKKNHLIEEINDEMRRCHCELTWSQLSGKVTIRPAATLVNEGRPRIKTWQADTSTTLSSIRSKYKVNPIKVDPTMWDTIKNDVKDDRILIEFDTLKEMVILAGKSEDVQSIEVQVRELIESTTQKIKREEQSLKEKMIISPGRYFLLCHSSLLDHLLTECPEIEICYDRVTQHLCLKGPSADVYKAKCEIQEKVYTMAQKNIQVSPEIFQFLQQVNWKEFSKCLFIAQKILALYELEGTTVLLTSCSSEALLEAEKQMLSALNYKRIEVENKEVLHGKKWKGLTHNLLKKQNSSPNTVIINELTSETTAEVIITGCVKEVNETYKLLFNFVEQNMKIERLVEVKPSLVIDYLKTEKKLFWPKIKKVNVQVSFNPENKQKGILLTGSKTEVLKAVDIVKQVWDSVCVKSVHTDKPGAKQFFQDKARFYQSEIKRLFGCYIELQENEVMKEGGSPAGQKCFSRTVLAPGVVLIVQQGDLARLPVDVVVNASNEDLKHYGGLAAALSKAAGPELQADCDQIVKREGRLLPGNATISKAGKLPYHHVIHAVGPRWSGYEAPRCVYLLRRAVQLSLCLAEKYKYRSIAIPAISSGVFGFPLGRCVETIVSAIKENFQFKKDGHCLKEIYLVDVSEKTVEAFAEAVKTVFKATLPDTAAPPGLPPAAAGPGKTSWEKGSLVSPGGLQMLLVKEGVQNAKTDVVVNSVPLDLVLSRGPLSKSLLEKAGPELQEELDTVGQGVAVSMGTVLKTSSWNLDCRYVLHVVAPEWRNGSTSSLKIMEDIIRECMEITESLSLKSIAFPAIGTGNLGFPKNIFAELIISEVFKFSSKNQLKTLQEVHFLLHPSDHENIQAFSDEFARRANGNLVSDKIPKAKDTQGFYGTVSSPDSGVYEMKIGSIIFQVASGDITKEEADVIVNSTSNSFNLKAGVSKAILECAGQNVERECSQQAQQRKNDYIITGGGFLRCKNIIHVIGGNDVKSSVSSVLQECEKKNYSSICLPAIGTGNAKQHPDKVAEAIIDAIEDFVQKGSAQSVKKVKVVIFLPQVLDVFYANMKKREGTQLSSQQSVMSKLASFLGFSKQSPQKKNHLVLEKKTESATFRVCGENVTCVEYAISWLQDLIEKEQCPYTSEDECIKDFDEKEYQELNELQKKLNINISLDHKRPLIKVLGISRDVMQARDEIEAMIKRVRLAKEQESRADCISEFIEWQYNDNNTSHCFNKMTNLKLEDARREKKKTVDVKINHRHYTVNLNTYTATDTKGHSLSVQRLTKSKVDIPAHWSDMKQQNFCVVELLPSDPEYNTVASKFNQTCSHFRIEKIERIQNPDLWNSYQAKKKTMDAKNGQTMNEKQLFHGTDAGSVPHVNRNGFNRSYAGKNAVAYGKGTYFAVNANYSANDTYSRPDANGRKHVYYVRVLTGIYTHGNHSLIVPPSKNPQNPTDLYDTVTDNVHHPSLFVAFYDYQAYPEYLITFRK
# Chain of UniProt Q13153 (Q13153 whole entry, looked up): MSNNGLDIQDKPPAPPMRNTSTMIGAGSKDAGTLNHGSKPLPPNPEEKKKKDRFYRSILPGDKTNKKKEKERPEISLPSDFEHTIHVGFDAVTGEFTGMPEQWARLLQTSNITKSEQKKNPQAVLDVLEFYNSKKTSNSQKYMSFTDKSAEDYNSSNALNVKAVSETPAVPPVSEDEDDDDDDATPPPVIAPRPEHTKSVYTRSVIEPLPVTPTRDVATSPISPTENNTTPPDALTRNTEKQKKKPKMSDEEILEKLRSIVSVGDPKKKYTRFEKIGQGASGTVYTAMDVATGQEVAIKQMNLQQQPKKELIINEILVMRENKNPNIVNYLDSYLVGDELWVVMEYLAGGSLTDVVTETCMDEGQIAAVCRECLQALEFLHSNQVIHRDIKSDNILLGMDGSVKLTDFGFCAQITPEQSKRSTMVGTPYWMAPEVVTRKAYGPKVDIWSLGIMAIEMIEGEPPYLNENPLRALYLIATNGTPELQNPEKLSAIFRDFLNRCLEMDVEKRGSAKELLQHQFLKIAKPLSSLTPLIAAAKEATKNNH
# Chain of UniProt Q15653 (Q15653 whole entry, looked up): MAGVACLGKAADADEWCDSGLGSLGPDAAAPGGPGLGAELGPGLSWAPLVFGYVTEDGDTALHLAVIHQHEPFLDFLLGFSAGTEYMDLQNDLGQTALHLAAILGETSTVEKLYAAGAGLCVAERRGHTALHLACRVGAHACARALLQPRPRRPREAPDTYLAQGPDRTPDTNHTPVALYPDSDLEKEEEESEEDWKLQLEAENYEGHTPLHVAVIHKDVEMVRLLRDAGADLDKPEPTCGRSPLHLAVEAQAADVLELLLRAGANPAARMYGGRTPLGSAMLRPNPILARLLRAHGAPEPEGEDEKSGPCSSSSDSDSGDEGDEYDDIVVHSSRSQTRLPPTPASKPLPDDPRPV
# Chain of UniProt Q9NZJ9 (Q9NZJ9 whole entry, looked up): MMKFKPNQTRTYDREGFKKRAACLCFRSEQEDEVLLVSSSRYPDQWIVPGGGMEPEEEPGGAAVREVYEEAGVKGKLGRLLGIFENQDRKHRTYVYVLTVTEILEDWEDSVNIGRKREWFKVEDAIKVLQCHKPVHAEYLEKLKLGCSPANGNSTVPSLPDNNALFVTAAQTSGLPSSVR
# Chain of UniProt Q8TEM1 (Q8TEM1 whole entry, looked up): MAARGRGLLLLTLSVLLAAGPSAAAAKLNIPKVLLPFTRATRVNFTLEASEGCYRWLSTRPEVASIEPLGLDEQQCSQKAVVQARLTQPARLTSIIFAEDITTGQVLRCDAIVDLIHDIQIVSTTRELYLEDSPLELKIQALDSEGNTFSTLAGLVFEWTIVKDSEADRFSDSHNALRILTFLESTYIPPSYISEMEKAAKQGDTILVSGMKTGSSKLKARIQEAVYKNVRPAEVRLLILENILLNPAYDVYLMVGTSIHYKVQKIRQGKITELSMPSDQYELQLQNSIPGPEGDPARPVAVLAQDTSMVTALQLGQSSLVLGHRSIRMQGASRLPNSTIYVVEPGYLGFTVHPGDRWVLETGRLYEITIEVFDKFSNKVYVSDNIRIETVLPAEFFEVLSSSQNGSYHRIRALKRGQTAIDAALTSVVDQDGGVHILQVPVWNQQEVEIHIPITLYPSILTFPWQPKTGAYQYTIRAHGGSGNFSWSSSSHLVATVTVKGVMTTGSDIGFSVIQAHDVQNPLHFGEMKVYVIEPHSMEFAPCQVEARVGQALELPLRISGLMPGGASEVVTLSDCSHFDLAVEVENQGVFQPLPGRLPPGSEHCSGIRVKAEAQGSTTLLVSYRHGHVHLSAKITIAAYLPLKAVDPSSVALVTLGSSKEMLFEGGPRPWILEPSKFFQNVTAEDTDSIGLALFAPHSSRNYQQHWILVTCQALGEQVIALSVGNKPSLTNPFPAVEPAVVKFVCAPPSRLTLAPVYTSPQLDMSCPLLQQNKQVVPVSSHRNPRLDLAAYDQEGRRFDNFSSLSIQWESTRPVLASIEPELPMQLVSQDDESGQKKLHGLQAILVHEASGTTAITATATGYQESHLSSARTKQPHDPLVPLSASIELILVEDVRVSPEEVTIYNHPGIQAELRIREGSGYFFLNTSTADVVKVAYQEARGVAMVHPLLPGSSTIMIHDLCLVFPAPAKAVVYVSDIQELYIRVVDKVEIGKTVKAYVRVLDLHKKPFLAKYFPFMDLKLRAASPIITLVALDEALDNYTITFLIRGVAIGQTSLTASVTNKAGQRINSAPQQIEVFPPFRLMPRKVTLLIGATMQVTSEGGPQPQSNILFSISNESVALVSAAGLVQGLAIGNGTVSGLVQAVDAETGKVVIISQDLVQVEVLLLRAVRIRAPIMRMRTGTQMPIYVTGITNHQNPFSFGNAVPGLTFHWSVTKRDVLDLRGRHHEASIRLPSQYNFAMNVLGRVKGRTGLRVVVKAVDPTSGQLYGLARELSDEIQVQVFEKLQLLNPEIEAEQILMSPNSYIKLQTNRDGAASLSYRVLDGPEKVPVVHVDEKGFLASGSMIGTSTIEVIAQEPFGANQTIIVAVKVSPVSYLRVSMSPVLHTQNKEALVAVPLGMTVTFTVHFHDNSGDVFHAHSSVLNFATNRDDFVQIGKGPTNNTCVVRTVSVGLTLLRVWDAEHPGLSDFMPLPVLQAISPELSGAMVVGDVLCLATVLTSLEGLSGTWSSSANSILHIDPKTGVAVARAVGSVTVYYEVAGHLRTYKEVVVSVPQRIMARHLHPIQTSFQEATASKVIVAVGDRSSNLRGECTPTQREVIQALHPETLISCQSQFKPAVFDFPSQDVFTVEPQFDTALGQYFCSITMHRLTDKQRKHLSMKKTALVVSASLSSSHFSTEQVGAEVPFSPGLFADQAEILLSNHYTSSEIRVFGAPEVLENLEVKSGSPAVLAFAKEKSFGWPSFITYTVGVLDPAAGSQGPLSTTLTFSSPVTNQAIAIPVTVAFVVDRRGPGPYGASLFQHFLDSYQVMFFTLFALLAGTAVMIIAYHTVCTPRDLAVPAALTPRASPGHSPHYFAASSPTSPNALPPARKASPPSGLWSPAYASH
Target,log2 fold change (nilotinib),log2 fold change [1],log2 fold change (dasatinib),log2 fold change [2],log2 fold change [3],log2 fold change (quisinostat),log2 fold change (tipifarnib),log2 fold change [4],log2 fold change [5],log2 fold change [6],log2 fold change [7],log2 fold change (vorinostat),log2 fold change (silmitasertib),log2 fold change [8],log2 fold change (entospletinib)
NFKBIB (UniProt Q15653),-0.004,-0.015,-0.042,0.052,0.043,-0.062,0.059,0.025,0.004,-0.08,-0.052,-0.204,0.04,0.024,0
NUP210 (UniProt Q8TEM1),-0.019,-0.008,-0.08,0.009,0.001,0.084,-0.043,-0.01,0.059,-0.019,-0.006,0.276 (active),0.022,-0.013,-0.038
NUDT4 isoform 2 (UniProt Q9NZJ9),-0.004,0.012,0.13,-0.002,0.038,-0.012,-0.044,0.016,-0.042,0.043,0.057,-0.336 (active),-0.034,0.018,-0.023
NUMBL (UniProt Q9Y6R0),0.038,-0.013,-0.041,-0.12,0.219,0.04,-0.06,-0.415 (active),-0.055,-0.046,0.04,-0.237,0.201,0.021,0.102
NDUFA4 (UniProt O00483),0.062,0.058,0.043,0.16,-0.007,0.104,0.031,-0.065,0.08,0.019,-0.041,-0.017,-0.004,0.01,-0.029
NMT1 (UniProt P30419),-0.037,0.044,0.058,-0.016,-0.022,-0.065,0.001,0.007,-0.005,-0.057,-0.35 (active),0.028,-0.03,-0.036,0.034
MYO9A isoform 4 (UniProt B2RTY4),0.059,-0.044,-0.176,0,0.052,-0.074,-0.005,0.112,0.039,-0.112,-0.051,0.084,-0.019,-0.03,–
PBK (UniProt Q96KB5),-0.01,0.006,-0.035,0.017,0.017,-0.02,0.033,0.032,0.017,0.024,-0.029,-0.269 (active),0.013,-0.021,0.035
PARD3 (UniProt Q8TEW0),-0.114,-0.109,0.021,-0.031,0.024,-0.002,0.121,0.029,0.199,0.105,-0.071,-0.314,-0.118,-0.081,-0.003
PAK1 (UniProt Q13153),0.028,0.02,0.046,0.012,-0.024,0.044,-0.053,-0.028,-0.025,-0.012,0.008,0.13,-0.046,-0.001,0.051
MYH11 isoform 2 (UniProt P35749),-0.072,-0.022,-0.043,-0.011,0.014,0.099,-0.045,-0.029,0.013,-0.032,0.014,0.042,0.02,-0.005,0.013
MTA2 (UniProt O94776),0.001,0.017,-0.019,-0.011,0.046,-0.062,-0.007,0.03,-0.002,0.001,0.034,-0.352 (active),0.02,0.006,0.021
NELFA (UniProt Q9H3P2),-0.018,-0.01,-0.064,-0.02,-0.009,-0.007,0.024,0.03,0.048,-0.014,-0.057,-0.309 (active),-0.004,0.008,-0.027
NPTN (UniProt Q9Y639),-0.029,0.005,-0.06,-0.025,-0.009,-0.038,0.043,0.031,0.004,0.002,0.067,0.078,-0.031,0.04,0.096
NUDT5 (UniProt Q9UKK9),0.021,0,0.045,0.008,-0.024,-0.016,-0.013,-0.018,-0.013,-0.014,-0.018,0.1,-0.021,0.02,0.012
PARP14 (UniProt Q460N5),0.004,-0.022,-0.024,0.068,0.256,-0.025,-0.068,0.128,0.051,-0.09,-0.006,-0.391 (active),0.009,0.149,-0.014
NGLY1 (UniProt Q96IV0),-0.004,0.02,-0.038,0.008,0.042,-0.104,-0.016,0.041,-0.005,-0.03,-0.014,-0.29 (active),0.041,0.018,0.034
OTUD7B (UniProt Q6GQQ9),-0.017,0.017,0.005,0.03,0.027,-0.252,0.05,0.142,0.026,-0.095,0.044,0.331 (active),-0.038,0.194,-0.04
NOA1 (UniProt Q8NC60),-0.041,-0.012,-0.05,-0.011,-0.036,-0.089,-0.027,0.059,0.04,-0.001,0.065,-0.411 (active),0.049,0.048,-0.008
NDUFS1 isoform 2 (UniProt P28331),0.005,-0.001,0.013,-0.021,0.009,0.112,-0.002,-0.018,0.003,0.006,-0.006,0.118,0.032,-0.052,-0.014
NARF (UniProt Q9UHQ1),-0.029,0.011,0.01,-0.031,0.014,-0.03,-0.062,0.017,-0.079,0.005,-0.05,-0.243 (active),-0.016,-0.008,-0.054
